This is part of a sample that, as a whole, favours compounds with a hit. Of some 83,000 tested, about 20% had one in any assay.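 Testing used 96-well plates and a 48-hour single-concentration exposure. Example: -40 means 40% of the starting cells died.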 The source made the active and inactive calls. Rule for the calls: active = growth percent below 10; inactive = the rest.
Columns and labels:
Test in all cases: NCI-60 one-dose screen, 48 h (100 = growth as untreated, 0 = no growth, -100 = all killed)
Details in all cases: 10 µM unless noted
SK-MEL-2 melanoma = system: SK-MEL-2 melanoma
EKVX NSCLC = system: EKVX NSCLC
SN12C renal = system: SN12C renal
UO-31 renal = system: UO-31 renal
TK-10 renal = system: TK-10 renal
ACHN renal = system: ACHN renal
CAKI-1 renal = system: CAKI-1 renal
A498 renal = system: A498 renal
CCRF-CEM leukemia = system: CCRF-CEM leukemia
MOLT-4 leukemia = system: MOLT-4 leukemia
SR leukemia = system: SR leukemia
RPMI-8226 leukemia = system: RPMI-8226 leukemia
OVCAR-8 ovarian = system: OVCAR-8 ovarian
OVCAR-5 ovarian = system: OVCAR-5 ovarian
OVCAR-4 ovarian = system: OVCAR-4 ovarian
SK-OV-3 ovarian = system: SK-OV-3 ovarian
IGROV1 ovarian = system: IGROV1 ovarian
OVCAR-3 ovarian = system: OVCAR-3 ovarian
HS 578T breast = system: HS 578T breast
NCI/ADR-RES ovarian = system: NCI/ADR-RES ovarian

Measured: growth

COC(=O)/C=C1/SC(=Nc2ccc(C)cc2)N(CCc2c[nH]c3ccc(O)cc23)C1=O
active: CCRF-CEM leukemia 1.81% | MOLT-4 leukemia -8.16% | SR leukemia -27.4% | RPMI-8226 leukemia 1.84%
inactive: SK-MEL-2 melanoma 35.4% | EKVX NSCLC 49.6% | SN12C renal 45.4% | UO-31 renal 46.8% | TK-10 renal 94.6% | ACHN renal 57.4% | CAKI-1 renal 69.9% | A498 renal 67.1% | OVCAR-8 ovarian 29.4% | OVCAR-5 ovarian 108% | OVCAR-4 ovarian 51.1% | SK-OV-3 ovarian 98.4% | IGROV1 ovarian 27.5% | OVCAR-3 ovarian 32.7% | HS 578T breast 55.1% | NCI/ADR-RES ovarian 50%

O=C(Cc1ccccc1)Nc1nc(O)c(/C=C2\C(=O)C=Cc3ccccc32)s1
inactive: SK-MEL-2 melanoma 110% | EKVX NSCLC 95.6% | SN12C renal 101% | UO-31 renal 78.2% | TK-10 renal 150% | ACHN renal 101% | CAKI-1 renal 85.3% | A498 renal 66.8% | CCRF-CEM leukemia 114% | MOLT-4 leukemia 101% | SR leukemia 104% | RPMI-8226 leukemia 106% | OVCAR-8 ovarian 97.5% | OVCAR-5 ovarian 104% | OVCAR-4 ovarian 100% | SK-OV-3 ovarian 83% | IGROV1 ovarian 102% | OVCAR-3 ovarian 102% | HS 578T breast 97.8% | NCI/ADR-RES ovarian 96.7%

C=C(C)[C@@H]1CC[C@]2(C(=O)NCC#CCN3CCN(C)CC3)CC[C@]3(C)[C@H](CC[C@@H]4[C@@](C)(CCC#N)[C@H](C(=C)C)CC[C@]43C)[C@@H]12
inactive: SK-MEL-2 melanoma 91.8% | EKVX NSCLC 52.1% | SN12C renal 69.2% | UO-31 renal 51.6% | TK-10 renal 80.4% | ACHN renal 70.8% | CAKI-1 renal 57.7% | A498 renal 57.5% | CCRF-CEM leukemia 51.3% | MOLT-4 leukemia 10.9% | RPMI-8226 leukemia 33.6% | OVCAR-8 ovarian 70.7% | OVCAR-5 ovarian 64.5% | OVCAR-4 ovarian 52.8% | SK-OV-3 ovarian 72.6% | IGROV1 ovarian 43.5% | OVCAR-3 ovarian 54.2% | HS 578T breast 65.5% | NCI/ADR-RES ovarian 55.8%
active: SR leukemia -12.1%

Cc1cccc(Cl)c1NC(=O)c1ccc2nc(NC(=O)NCCN(C)C)sc2c1
inactive: SK-MEL-2 melanoma 103% | EKVX NSCLC 104% | SN12C renal 92% | UO-31 renal 90.1% | TK-10 renal 111% | ACHN renal 92.9% | CAKI-1 renal 95.1% | A498 renal 90.7% | CCRF-CEM leukemia 79.4% | MOLT-4 leukemia 80.2% | SR leukemia 66% | RPMI-8226 leukemia 94% | OVCAR-8 ovarian 85.7% | OVCAR-5 ovarian 85.4% | OVCAR-4 ovarian 95.3% | SK-OV-3 ovarian 64.2% | IGROV1 ovarian 109% | OVCAR-3 ovarian 114% | HS 578T breast 81.8% | NCI/ADR-RES ovarian 118%

Nc1c(C(=O)Nc2ccccc2Cl)sc2nc3c(cc12)C(O)CCC3 (centres undefined)
inactive: SK-MEL-2 melanoma 36.5% | EKVX NSCLC 40.7% | SN12C renal 59.7% | UO-31 renal 56.9% | TK-10 renal 45.8% | ACHN renal 57.1% | CAKI-1 renal 49.6% | A498 renal 18% | CCRF-CEM leukemia 17.7% | MOLT-4 leukemia 38.9% | SR leukemia 13.4% | RPMI-8226 leukemia 25.2% | OVCAR-8 ovarian 32.3% | OVCAR-5 ovarian 80.6% | OVCAR-4 ovarian 53.9% | SK-OV-3 ovarian 42.9% | IGROV1 ovarian 57.2% | OVCAR-3 ovarian 15.5% | HS 578T breast 58.5% | NCI/ADR-RES ovarian 18.8%

C=C1C(=O)O[C@H]2[C@H]1CC/C(COC(=O)NCc1ccc(Cn3c(=O)sn(CCI)c3=O)cc1)=C\CC[C@@]1(C)O[C@@H]21
active: TK-10 renal 0.429% | CAKI-1 renal 7% | CCRF-CEM leukemia -16.1% | MOLT-4 leukemia -6.69% | SR leukemia -2.32% | IGROV1 ovarian -75.5% | OVCAR-3 ovarian -55.4%
inactive: SK-MEL-2 melanoma 73.9% | EKVX NSCLC 91% | SN12C renal 70.3% | UO-31 renal 68.3% | ACHN renal 27.7% | A498 renal 120% | RPMI-8226 leukemia 29.1% | OVCAR-8 ovarian 89.4% | OVCAR-5 ovarian 82% | OVCAR-4 ovarian 32.1% | SK-OV-3 ovarian 109% | HS 578T breast 94.3% | NCI/ADR-RES ovarian 101%

CCc1ccc(C(=O)/C=C/C23c4ccccc4C(c4ccccc42)C2C(=O)NC(=O)C23)cc1 (centres undefined)
active: SK-MEL-2 melanoma 3.45% | SN12C renal -7.89% | ACHN renal 0.0344% | A498 renal 5.29% | CCRF-CEM leukemia 0.462% | MOLT-4 leukemia 2.03% | SR leukemia 0.497% | RPMI-8226 leukemia -35.1% | OVCAR-8 ovarian -20% | IGROV1 ovarian 0.604% | NCI/ADR-RES ovarian 4.03%
inactive: EKVX NSCLC 23.2% | UO-31 renal 22.1% | TK-10 renal 18% | CAKI-1 renal 27.5% | OVCAR-5 ovarian 15.7% | OVCAR-4 ovarian 37.5% | SK-OV-3 ovarian 38.6% | HS 578T breast 41%

CN1CCN(c2ccc(C(=O)Nc3cccc(C#Cc4cccc5[nH]nc(N)c45)c3)cc2C(F)(F)F)CC1
inactive: SK-MEL-2 melanoma 27.7% | EKVX NSCLC 17.1%
active: SN12C renal 3.37% | UO-31 renal -62% | TK-10 renal -30.2% | ACHN renal -46.2% | CAKI-1 renal -96.2% | A498 renal 5.93% | CCRF-CEM leukemia -25.3% | MOLT-4 leukemia -56.3% | SR leukemia -17.7% | RPMI-8226 leukemia -13.7% | OVCAR-8 ovarian -14.5% | OVCAR-5 ovarian -43.1% | OVCAR-4 ovarian -0.309% | SK-OV-3 ovarian -42.6% | IGROV1 ovarian -56.5% | OVCAR-3 ovarian -17.9% | HS 578T breast -26% | NCI/ADR-RES ovarian -24.7%

Reference: PubChem BioAssay (NCI)
